Results taken from PubChem BioAssay (Tox21).
Results filed as inconclusive are left out. Unmarked numbers belong to inactive results. The source made the active and inactive calls. Calls follow the shape of the dose curve; as a rule, active = well fitted inhibition curve with a large enough effect in the repeat runs; inconclusive = weak or mixed curves; inactive = flat fitted curve, though single readings scatter.

experiment: qHTS assay to identify small molecule HDAC inhibitors (AID 1259364); details: HCT-116 HDAC-Glo I/II luminescence, 2 h; series mostly up to 92.4 µM; activity change, negative = inhibition: at the top concentration; also: nearly all actives have a fitted effect of over 45% in size; as to activity change, negative = inhibition: top concentration of the series differs between compounds
Excerpt: U.S. Tox21 Program National Center for Advancing Translational Sciences [NCATS] NIH Chemical Genomics Center [NCGC] U.S. Environmental Protection Agency [EPA] National Institutes of Environmental Health Sciences [NIEHS] National Toxicology Program [NTP] U.S. Food and Drug Administration [FDA] Tox21 Assay Overview: Histone deacetylases (HDACs) are a group of epigenetic enzymes that regulate gene expression by histone deacetylation. HDACs are capable of introducing epigenetic modifications and such aberrations contribute to the onset and progression of several human diseases, thus making HDACs a popular therapeutic target. For identifying endogenous class I/II HDAC inhibitors a homogenous, luminogenic HDAC I/II cell based assay was used to measure the relative activity of class I and II HDACs from cells. Wild type HCT-116 cells were used to screen Tox21 libraries for identifying class I/II HDAC inhibitors.
Tox21 Assay Protocol Summary: HCT-116 cells were dispensed at 1,500 per well in 5uL of culture medium into white solid bottom 1536-well plates (Greiner Bio-One, Monroe, NC) using a Multidrop Combi (Thermo Scientific, Waltham, MA) dispenser. The assay plates were incubated at 37 C and 5% CO2 for an overnight, and then 23nL of compounds dissolved in DMSO and positive control were transferred using a Pintool station (Wako, San Diego, CA). The assay plates were incubated at 37C and 5% CO2 for 2hr. After compound treatment, 4uL of HDAC-Glo reagent (Promega Corporation, Madison, WI) was added to each well of the assay plates using Flying Reagent Dispenser (FRD, Aurora Discovery, San Diego, CA) and incubated the assay plates at room temperature for 30min. The luminescence signal was quantified using a ViewLux plate reader (Perkin Elmer, Shelton, CT).
% is scaled to controls: 0 for no effect and ±100 for the full control effect; potency is read from the fitted curve at half-maximal effect.

| Structure (SMILES) | activity change, negative = inhibition | Potency |
| --- | --- | --- |
| OCCN1CCN(CCCN2c3ccccc3Sc3ccc(Cl)cc32)CC1 | 0.704% [at 42.5 µM] |  |
| CC1(CN2CCC(n3c(=O)[nH]c4ccccc43)CC2)OCc2ccccc2-n2cccc21 (stereo not given) | -5.81% [at 42.5 µM] |  |
| CCCCCCNC(=O)n1cc(F)c(=O)[nH]c1=O | 2.22% [at 42.5 µM] |  |
| Oc1cccc(Nc2ccccc2)c1 | -9.24% |  |
| O=C1c2ccccc2C(=O)C1c1nc2ccccc2c(Br)c1O |  | 27.3 µM (active) |
| CC1CC(C)C(=O)C1=O (stereo not given) | 7.7% |  |
| O=C(O)c1cccc(-c2noc(-c3ccccc3F)n2)c1 |  | 0.422 µM (active) |
| O=C1C(=O)c2ccccc2C(O)=C1C1CCC(c2ccc(Cl)cc2)CC1 (stereo not given) | -6.13% [at 42.5 µM] |  |
| CC(=O)OCC(=O)NCCCOc1cccc(CN2CCCCC2)c1 | 7.58% [at 42.5 µM] |  |
| CCOC(=O)c1ccc(O)c(O)c1 | -5.53% [at 42.5 µM] |  |
| CC=C(Cl)Cl | -9.42% |  |
| CCOC(=O)c1ccc(OCCN2C[C@H](O)[C@@H](O)[C@H](O)[C@H]2CO)cc1 | 4.62% [at 42.5 µM] |  |
| CC1=C(Br)C(=O)C(Br)=C/C1=C(/c1ccccc1S(=O)(=O)O)c1cc(Br)c(O)c(Br)c1C |  | 7.39 µM (active) |
| Nc1cccc2c1CN(C1CCC(=O)NC1=O)C2=O (stereo not given) | 19.1% [at 42.5 µM] |  |
| Cc1cscn1 | 9.55% |  |
| CO/N=C(/C(=O)N[C@@H]1C(=O)N2C(C(=O)O)=C(COC(N)=O)CS[C@H]12)c1ccco1 | 1.88% |  |
| CCOC(=O)C1=C(C)NC(C)=C(C(=O)OC)C1c1cccc(Cl)c1Cl (stereo not given) | 1.35% [at 42.5 µM] |  |
| CC(C)C[C@H](NC(=O)[C@H](CCc1ccccc1)NC(=O)CN1CCOCC1)C(=O)N[C@@H](Cc1ccccc1)C(=O)N[C@@H](CC(C)C)C(=O)[C@@]1(C)CO1 | 6.4% [at 42.5 µM] |  |
| CC1=Nc2ccc3ccccc3c2C1(C)C | 0.0966% |  |
| CCCCN(CCN(CCCC)C(=O)N1CCOCC1)C(=O)N1CCOCC1 | -1.91% [at 42.5 µM] |  |

| Structure (SMILES) | activity change, negative = inhibition | Potency |
| --- | --- | --- |
| CCCCN1CCCC1C(=O)Nc1c(C)cc(C)cc1C (stereo not given) | -3.36% [at 42.5 µM] |  |
| Cc1ccccc1S | 0.922% [at 42.5 µM] |  |
| Cc1[nH]cnc1CN1CCc2c(c3ccccc3n2C)C1=O | 0.0317% [at 42.5 µM] |  |
| Oc1cccc(O)c1O | -3.58% |  |
| C=C(C)CCCC(C)CCO (stereo not given) | 1.67% |  |
| CC(C)c1nc(CN(C)C(=O)N[C@H](C(=O)N[C@@H](Cc2ccccc2)C[C@H](O)[C@H](Cc2ccccc2)NC(=O)OCc2cncs2)C(C)C)cs1 | -7.89% [at 42.5 µM] |  |
| N#CCCN(CCO)CCO | 0.199% |  |
| CCOc1ccccc1O[C@H](c1ccccc1)[C@H]1CNCCO1 | -2.27% [at 42.5 µM] |  |
| CC(C)(C)C(=O)C(=O)O | 2.12% |  |
| O=C1c2ccccc2C(=O)C1c1ccc(Br)cc1 |  | 18.8 µM (active) |
| COc1ccccc1N1CCN(CC(O)COc2cccc3ccccc23)CC1 (stereo not given) | 10.7% [at 42.5 µM] |  |
| CCC1NC(=O)c2cc(S(N)(=O)=O)c(Cl)cc2N1 (stereo not given) | -3.03% [at 42.5 µM] |  |
| C[C@]12CC[C@@H]3c4ccc(O)cc4CC[C@H]3[C@@H]1CC[C@@H]2OC(=O)CCC1CCCC1 |  | inactive |
| O=C(O)CCCCCCCCCCCBr |  | 24.4 µM (active) |
| C/C=C/C=C/C=O | 1.9% |  |
| CC(CO)CO | 5.84% |  |
| CC(C)Nc1cccnc1N1CCN(C(=O)c2cc3cc(NS(C)(=O)=O)ccc3[nH]2)CC1 | 8.78% [at 42.5 µM] |  |
| N#CCc1ccc(Cl)cc1Cl | 1.07% |  |
| C/C=C\C/C=C/CCCCCCCCOC(C)=O | -9.92% |  |
| Cc1cc(=O)c2c(O)c3c(O)cc(=O)c4c3c3c(cc(O)c1c23)C(C)(C)C=4O | 3.66% [at 19 µM] |  |
